Source: PubChem BioAssay (EPA / NIEHS)
A structure can be active in one record and inactive in another. Calls of active or inactive are those of the source. How the source made its calls: active means hit-call score of the fitted dose curve at least 0.9, where 1 is the maximum; inactive means score below 0.9.

Assay: BSK_4H_Eotaxin3: BioMAP Diversity Plus: 4H Assay for Eotaxin 3 Biomarker Activity (AID 2283000)
Settings: primary human endothelial cells (HUVEC); actives raise or lower the signal
Protocol: BSK_4H is a cell-based, multiplexed-readout assay that uses umbilical vein endothelium, a human vascular primary cell, with measurements taken at 24 hours after chemical dosing in a 96-well plate.BSK_4H_Eotaxin3 is an assay component measured in the BSK_4H assay. It measures Eotaxin-3 antibody related to regulation of gene expression using ELISA technology.Data from the assay component BSK_4H_Eotaxin3 was analyzed into 1 assay endpoint. This assay endpoint, BSK_4H_Eotaxin3, was analyzed with bidirectional fitting relative to DMSO as the negative control and baseline of activity. Using a type of binding reporter, gain or loss-of-signal activity can be used to understand changes in the signaling as they relate to the gene CCL26. Furthermore, this assay endpoint can be referred to as a primary readout, because this assay has produced multiple assay endpoints where this one serves a signaling function. To generalize the intended target to other relatable targets, this assay endpoint is annotated to the cytokine intended target family, where the subfamily is chemotactic factor.
The levels of cell surface (or secreted, indicated by the prefix "s") biomarker endpoints were measured by ELISA. Overt cytotoxicity to cells in confluent adherent cultures (all systems other than the BT system) was assessed by measuring total protein levels using sulforhodamine B (SRB) staining in parallel cultures at the time of biomarker measurements, indicated as SRB endpoints. For proliferation assays for adherent cell types, individual cell types are cultured at sub-confluence and relative cell numbers quantified by SRB staining at time points optimized for each system (48 h: 3C and CASM3C systems; 72 h: BT and HDF3CGF systems; 96 h: SAg system). SRB was performed by staining cells with 0.1% SRB after fixation with 10% TCA and reading wells at 560 nm.Viability and proliferation of PBMC (T cells) was quantified by Alamar Blue reduction for the SAg and BT systems. For PBMC viability (referred to as PBMC Cytotoxicity within the assay endpoint names), cells were plated (75,000/well in a 96-well plate) and then chemical samples added for 1 h before addition of activators, SEB and TSST-1 (20 ng/mL final concentration each). Cells were incubated for 90 h. Then, Alamar Blue (20 uL/well) (Invitrogen, Cat DAL1100) was added for 6 h, and the plates were read with a fluorescence microplate reader at 546/580 nm (excitation/emission). For PBMC proliferation, cells were plated and activated as above but incubated for only 16 h prior to addition of Alamar Blue. Plates were read after 6 h.

**Q.** For `COC(=O)c1ccccc1S(=O)(=O)NC(=O)N(C)c1nc(C)nc(OC)n1`, which outcome is on record?
**A.** inactive

**Q.** For `CNC(=O)Oc1cccc(N=CN(C)C)c1`, which outcome is on record?
**A.** inactive

**Q.** With `CCOCN(C(=O)CCl)c1c(C)cccc1CC` as the compound, how does the AC50 read?
**A.** 35.3 µM (active)

**Q.** For `CCC(C)(NC(=O)c1cc(Cl)c(C)c(Cl)c1)C(=O)CCl` (stereo not given), which AC50 is on record?
**A.** 9.74 µM (active)

**Q.** With `CC(C)(C)C(O)C(Oc1ccc(Cl)cc1)n1cncn1` (stereo not given) as the compound, how does the outcome read?
**A.** inactive

**Q.** With `CCS(=O)(=O)c1cccnc1S(=O)(=O)NC(=O)Nc1nc(OC)cc(OC)n1` as the compound, how does the outcome read?
**A.** inactive

**Q.** Which outcome does the source give for `CCOc1nc(NC)nc(NC(=O)NS(=O)(=O)c2ccccc2C(=O)OC)n1` here?
**A.** inactive

**Q.** For `N#Cc1c(Cl)c(Cl)c(Cl)c(C#N)c1Cl`, which AC50 is on record?
**A.** 1.82 µM (active)

**Q.** With `O=C(NC(=O)c1c(F)cccc1F)Nc1ccc(OC(F)(F)C(F)OC(F)(F)F)c(Cl)c1` (stereo not given) as the compound, how does the outcome read?
**A.** inactive

**Q.** For `O=C(Nc1ccccc1)Nc1cnns1`, which outcome is on record?
**A.** inactive

**Q.** With `CN1CSC(=S)N(C)C1` as the compound, how does the AC50 read?
**A.** 20.9 µM (active)

**Q.** With `CNC(=O)Oc1ccccc1OC(C)C` as the compound, how does the outcome read?
**A.** inactive

**Q.** For `Oc1cc(Cl)ccc1Oc1ccc(Cl)cc1Cl`, which AC50 is on record?
**A.** 17.1 µM (active) [middle of 4 runs]

**Q.** For `CCOC1Oc2ccc(OS(C)(=O)=O)cc2C1(C)C` (stereo not given), which outcome is on record?
**A.** inactive

**Q.** Which outcome does the source give for `CCCN(CCOc1c(Cl)cc(Cl)cc1Cl)C(=O)n1ccnc1` here?
**A.** inactive

**Q.** For `CC[C@H](C)[C@H]1O[C@]2(C=C[C@@H]1C)C[C@@H]1C[C@@H](C/C=C(\C)[C@@H](O[C@H]3C[C@H](OC)[C@@H](O[C@H]4C[C@H](OC)[C@@H](O)[C@H](C)O4)[C@H](C)O3)[C@@H](C)/C=C/C=C3\CO[C@@H]4[C@H](O)C(C)=C[C@@H](C(=O)O1)[C@]34O)O2` (tested in a mixture with another compound), which AC50 is on record?
**A.** 9.57 µM (active)

**Q.** With `O=[N+]([O-])/N=C1\NCCN1Cc1ccc(Cl)nc1` as the compound, how does the outcome read?
**A.** inactive

**Q.** For `O=C(O)C(F)(F)C(F)(F)C(F)(F)C(F)(F)C(F)(F)C(F)(F)C(F)(F)F`, which outcome is on record?
**A.** inactive

**Q.** With `COc1nn(CSP(=S)(OC)OC)c(=O)s1` as the compound, how does the outcome read?
**A.** inactive

**Q.** With `O=C1c2ccccc2C(=O)N1SC(Cl)(Cl)Cl` as the compound, how does the outcome read?
**A.** inactive

**Q.** Which AC50 does the source give for `O=S(=O)(O)C(F)(F)C(F)(F)C(F)(F)C(F)(F)C(F)(F)C(F)(F)C(F)(F)C(F)(F)F` here?
**A.** 17.5 µM (active)

**Q.** What about the outcome of the same compound?
**A.** inactive

**Q.** With `[2H]C1([2H])[n+]2ccccc2-c2cccc[n+]2C1([2H])[2H]` as the compound, how does the outcome read?
**A.** inactive

**Q.** Which AC50 does the source give for `Oc1ccc(Cl)cc1Cc1ccccc1` here?
**A.** 34.4 µM (active) [middle of 7 runs]

**Q.** Which AC50 does the source give for `CC(C)(C)C(O)/C(=C\c1ccc(Cl)cc1Cl)n1cncn1` (stereo not given) here?
**A.** 30.4 µM (active)

**Q.** With `O=[N+]([O-])c1c(Cl)c(Cl)c(Cl)c(Cl)c1Cl` as the compound, how does the outcome read?
**A.** inactive

**Q.** For `CCc1ccc(C(=O)NN(C(=O)c2cc(C)cc(C)c2)C(C)(C)C)cc1`, which outcome is on record?
**A.** inactive

**Q.** With `O=C(O)CCCOc1ccc(Cl)cc1Cl` as the compound, how does the outcome read?
**A.** inactive

**Q.** For `COP(=S)(OC)Oc1ccc(SC)c(C)c1`, which outcome is on record?
**A.** inactive

**Q.** With `COC(=O)c1ccccc1S(=O)(=O)NC(=O)Nc1nc(C)nc(OC)n1` as the compound, how does the outcome read?
**A.** inactive

**Q.** Which outcome does the source give for `CC(C)N(C(=O)COc1nnc(C(F)(F)F)s1)c1ccc(F)cc1` here?
**A.** inactive

**Q.** With `CCC(C)(C)C(=O)OC1=C(c2ccc(Cl)cc2Cl)C(=O)OC12CCCCC2` as the compound, how does the AC50 read?
**A.** 32.3 µM (active)

**Q.** For `CCC(C)Nc1c([N+](=O)[O-])cc(C(C)(C)C)cc1[N+](=O)[O-]` (stereo not given), which outcome is on record?
**A.** inactive

**Q.** For `CCN(CC)C(=O)SCc1ccc(Cl)cc1`, which outcome is on record?
**A.** inactive

**Q.** Which results are given for `ClC1C(Cl)C(Cl)C(Cl)C(Cl)C1Cl` (stereo not given)?
**A.** AC50: 32.5 µM (active); outcome: inactive

**Q.** For `OCCOc1ccccc1`, which outcome is on record?
**A.** inactive

**Q.** For `Cc1cc(C)nc(NC(=O)NS(=O)(=O)c2ccccc2C(=O)OC2COC2)n1`, which outcome is on record?
**A.** inactive

**Q.** For `CCCN(CCC)c1c([N+](=O)[O-])cc(C(F)(F)F)cc1[N+](=O)[O-]`, which AC50 is on record?
**A.** 33 µM (active)

**Q.** With `COc1cc(OC)nc(NC(=O)NS(=O)(=O)c2cc(NC=O)ccc2C(=O)N(C)C)n1` as the compound, how does the outcome read?
**A.** inactive
